± gives the standard deviation of the averaged measurements.
Experiments:
DLD1 [1] = assay: cell viability (CellTiter-Glo) relative to plate median (fraction of plate median); higher = more viable cells; conditions: 5 µM; treatment time 24 h; reporter: 7TFP
How it was run: (§1)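 Values are well luminescence normalised to the plate median, from either a firefly luciferase or a CellTiterGlo readout on parallel plates. The cells, colorectal cancer lines stably transduced with lentiviral 7TFP or TCF4/Wnt firefly luciferase reporters, were treated with library compounds at a final 5 µM for 24 h. The mean of two independent replicates is listed.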

HCT116 = assay: as above; conditions: 5 µM; treatment time 24 h; reporter: TCF4/Wnt
How it was run: as §1

SW480 [2] = assay: as above; conditions: 5 µM; treatment time 24 h; reporter: 7TFP
How it was run: as §1

DLD1 [3] = assay: TCF/Wnt firefly luciferase reporter signal relative to plate median (fraction of plate median); higher = higher Wnt reporter signal; conditions: 5 µM; treatment time 24 h; reporter: 7TFP
How it was run: as §1

SW480 [4] = assay: as above; conditions: 5 µM; treatment time 24 h; reporter: 7TFP
How it was run: as §1

| Compound | cell viability (DLD1 [1]) | cell viability (HCT116) | cell viability (SW480 [2]) | TCF/Wnt firefly luciferase reporter signal (DLD1 [3]) | TCF/Wnt firefly luciferase reporter signal (SW480 [4]) |
| --- | --- | --- | --- | --- | --- |
| CC(C)(C)NCC(O)c1cc(O)cc(O)c1 (stereo not given) | 1.045 ± 0.0071 | 1.02 ± 0.061 | 1.09 ± 0.028 | 0.999 ± 0.03 | 1.03 ± 0.13 |
| CCC(C)(C)C(=O)O[C@H]1C[C@@H](C)C=C2C=C[C@H](C)[C@H](CC[C@@H]3C[C@@H](O)CC(=O)O3)[C@H]21 | 0.864 ± 0.23 | 0.8745 ± 0.005 | 0.99 ± 0.071 | 0.902 ± 0.34 | 0.827 ± 0.41 |
| COc1cc2occ(-c3ccc(O)cc3)c(=O)c2cc1O [Kakkatin] | 1.04 ± 0.028 | 1.06 ± 0.14 | 1.01 ± 0.044 | 1.22 ± 0.028 | 1.09 ± 0.064 |
| CC(C)C1NC(=O)C2CCCN2C1=O (single isomer, unassigned; isomere) [Cyclo(prolylvalyl) (Isomere)] | 1 ± 0.023 | 0.992 ± 0.054 | 0.958 ± 0.06 | 0.939 ± 0.067 | 0.944 ± 0.11 |
| NC[C@H]1CC[C@H](C(=O)O)CC1 | 0.995 ± 0.022 | 1.025 ± 0.0071 | 1.02 ± 0.014 | 0.927 ± 0.1 | 0.981 ± 0.028 |
| CC(C)=CC1C(C(=O)O)C1(C)C (stereo not given) | 1 ± 0.037 | 0.98 ± 0.057 | 0.977 ± 0.047 | 0.897 ± 0.065 | 1.02 ± 0.058 |
| CCOC(=O)[C@@](C)(N)Cc1ccc(O)c(O)c1 | 1 ± 0.025 | 0.93 ± 0.098 | 0.979 ± 0.044 | 1.1 ± 0.12 | 1.07 ± 0.064 |
| CC1(C)OC(=O)NC1=O | 0.893 ± 0.18 | 0.9705 ± 0.0064 | 0.965 ± 0.092 | 1.08 ± 0.11 | 0.932 ± 0.14 |
| OC[C@H]1O[C@@H](Oc2ccc(O)cc2)[C@H](O)[C@@H](O)[C@@H]1O | 0.965 ± 0.04 | 0.989 ± 0.072 | 0.936 ± 0.018 | 0.963 ± 0.095 | 0.975 ± 0.033 |
| O=C(Oc1cc(O)cc2c1C[C@@H](OC(=O)c1cc(O)c(O)c(O)c1)[C@@H](c1cc(O)c(O)c(O)c1)O2)c1cc(O)c(O)c(O)c1 | 1.06 ± 0.028 | 1.1 ± 0.12 | 1.04 ± 0.021 | 0.89 ± 0.0071 | 0.951 ± 0.048 |
| CCCCC1=NC2(CCCC2)C(=O)N1Cc1ccc(-c2ccccc2-c2nnn[nH]2)cc1 | 0.897 ± 0.099 | 0.939 ± 0.016 | 1 ± 0.083 | 1.01 ± 0.048 | 0.811 ± 0.22 |
| Oc1ccc(/C=C/c2cc(O)cc(O)c2)cc1 | 0.995 ± 0.022 | 1.05 ± 0.042 | 1.03 ± 0.098 | 1.05 ± 0.05 | 0.891 ± 0.059 |
| C=C1[C@@H]([C@@]2(C)C=CC(=O)C(C)(C)[C@@H]2CC(=O)OC)CC[C@@]2(C)[C@H](c3ccoc3)OC(=O)[C@H]3O[C@]132 | 0.94 ± 0.021 | 1.01 ± 0.039 | 1.02 ± 0.021 | 0.978 ± 0.19 | 0.996 ± 0.048 |
| O=C(O)[C@@H](O)[C@H](O)[C@H](O)[C@@H](O)C(=O)O | 0.971 ± 0.023 | 1.03 ± 0.05 | 1 ± 0.051 | 1.06 ± 0.035 | 1.03 ± 0.028 |
| CC(=O)NCCc1ccc(O)cc1 [N-(p-Hydroxyphenyl)ethylacetamide] | 1.02 ± 0.04 | 1.09 ± 0.057 | 1.06 ± 0.021 | 0.99 ± 0.099 | 1.14 ± 0.021 |
| O=c1[nH]cnc2c1ncn2[C@@H]1O[C@H](CO)[C@@H](O)[C@H]1O [Inosin] | 0.943 ± 0.12 | 0.91 ± 0.15 | 0.971 ± 0.013 | 0.67 ± 0.24 | 0.999 ± 0.13 |
| C=C1CCC2C(CC2(C)C)C(=C)CC/C1=N/O (stereo not given) | 1.03 ± 0.035 | 1.02 ± 0.11 | 1 ± 0.023 | 1.095 ± 0.0071 | 0.907 ± 0.037 |
| CC[n+]1c(-c2ccccc2)c2cc(N)ccc2c2ccc(N)cc21 | 1.1 ± 0.014 | 1.1 ± 0.057 | 1.22 | 0.96 ± 0.085 | 1.08 ± 0.12 |
| CC[C@H]1OC(=O)[C@H](C)[C@@H](O[C@H]2C[C@@](C)(OC)[C@@H](O)[C@H](C)O2)[C@H](C)[C@@H](O[C@@H]2O[C@H](C)C[C@H](N(C)C)[C@H]2O)[C@](C)(O)C[C@@H](C)CN(C)[C@H](C)[C@@H](O)[C@]1(C)O | 1.065 ± 0.0071 | 0.8915 ± 0.0035 | 1.01 ± 0.049 | 0.97 ± 0.1 | 1.04 ± 0.12 |
| CC1(C)[C@@H](OC(=O)CCC(=O)O)CC[C@]2(C)[C@H]3C(=O)C=C4[C@@H]5C[C@@](C)(C(=O)O)CC[C@]5(C)CC[C@@]4(C)[C@]3(C)CC[C@@H]12 | 1 ± 0.011 | 1.02 ± 0.035 | 1.06 ± 0.014 | 1.09 | 1.01 |
| CC(=O)O[C@]1(C(C)=O)CC[C@H]2[C@@H]3C=C(Cl)C4=CC(=O)[C@@H]5C[C@@H]5[C@]4(C)[C@H]3CC[C@@]21C | 1 ± 0.035 | 0.96 ± 0.086 | 0.948 ± 0.0028 | 0.81 ± 0.052 | 0.923 ± 0.22 |
| CNCCc1ccccn1 | 0.835 ± 0.059 | 0.979 ± 0.086 | 0.958 ± 0.027 | 1.08 ± 0.21 | 1.1 ± 0.05 |
| COc1ccc(C(=O)CC(=O)c2ccc(C(C)(C)C)cc2)cc1 | 0.879 ± 0.2 | 0.904 ± 0.032 | 1.01 ± 0.021 | 1 ± 0.098 | 1.04 ± 0.18 |
| CN(C)CCCN1c2ccccc2Sc2ccccc21 | 0.908 ± 0.056 | 0.908 ± 0.032 | 0.96 ± 0.071 | 0.92 ± 0.021 | 0.895 ± 0.069 |
| CC(C)=CCc1cccc2c(C[C@@H]3NC(=O)[C@H](C)NC3=O)c[nH]c12 [Terezine D] | 1.03 ± 0.021 | 0.9635 ± 0.0021 | 0.981 ± 0.084 | 1.12 ± 0.31 | 0.92 ± 0.0099 |
| OC[C@@H](O)[C@@H](O[C@@H]1O[C@H](CO)[C@H](O)[C@H](O)[C@H]1O)[C@H](O)[C@@H](O)CO | 1.02 ± 0.038 | 0.904 ± 0.067 | 0.979 ± 0.021 | 0.781 ± 0.083 | 1.03 ± 0.1 |
| c1ccc2c(CC3=NCCN3)cccc2c1 | 1.11 ± 0.035 | 1.09 ± 0.028 | 1.09 ± 0.035 | 1.07 ± 0.12 | 0.984 ± 0.11 |
| CC(C)c1ccc2c(c1)CC[C@H]1[C@](C)(CN)CCC[C@]21C | 1.04 ± 0.028 | 1.07 ± 0.092 | 1.06 ± 0.028 | 1.18 ± 0.071 | 1.03 ± 0.13 |
| NC(=O)N1c2ccccc2C=Cc2ccccc21 | 0.931 ± 0.098 | 1.01 ± 0.029 | 1.004 ± 0.0092 | 1.05 ± 0.042 | 0.937 ± 0.17 |
